# A selection: hits, their analogues and other compounds. The true share with any hit is near 3.5%.
# TEAD-YAP block – TEAD-YAP interaction inhibition; HEK-TIYL cells, TEAD-Gal4/YAP UAS-luciferase luminescence; inhibition, % at 9.12 µM; 640,000 tested, 1.4% active; in the data active = inhibition above about 32%
# MITF primary – blocks human microphthalmia-associated transcription factor; O75030; AlphaScreen MITF homodimerization, bead proximity signal; inhibition, % at 2.6 µM; 650,000 tested, 0.91% active; AID 1259374; in the data active = inhibition above about 50%
# FBW7 activator – activators of human E3 ligase FBW7; Q969H0; AlphaScreen FBW7–phospho-cyclin E peptide binding, activator screen; normalized activity (activation), % at 26.1 µM; 650,000 tested, 0.13% active; AID 1259310; in the data active = normalized activity above about 1.9%;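 also: purified mutant Fbw7 with reduced substrate affinity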
# GPR151 ag – activators of human GPR151 | AID 1508602 | PathHunter beta-arrestin GPR151 cells, luminescence | activation, % at 11.2 µM | Q8TDV0 | 650,000 tested, 1% active; in the data active = activation above about 4.9%
# Target sequence (Q8TDV0 whole entry, looked up): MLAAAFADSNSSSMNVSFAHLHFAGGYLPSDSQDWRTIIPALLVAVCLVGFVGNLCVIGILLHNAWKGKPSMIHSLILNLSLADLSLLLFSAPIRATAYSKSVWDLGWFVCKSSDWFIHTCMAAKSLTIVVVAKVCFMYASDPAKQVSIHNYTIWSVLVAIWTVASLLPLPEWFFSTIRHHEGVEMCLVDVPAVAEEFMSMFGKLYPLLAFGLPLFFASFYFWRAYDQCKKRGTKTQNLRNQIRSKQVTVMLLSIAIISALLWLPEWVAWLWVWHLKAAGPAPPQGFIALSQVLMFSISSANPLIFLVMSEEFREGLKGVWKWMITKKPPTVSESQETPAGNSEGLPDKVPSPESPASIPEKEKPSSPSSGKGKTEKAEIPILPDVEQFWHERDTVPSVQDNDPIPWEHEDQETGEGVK
# A number is an active result; 0 = inactive.
SMILES,TEAD-YAP block,MITF primary,FBW7 activator,GPR151 ag
Cc1ccc(S(=O)(=O)/N=C2/C=C(Sc3ncn[nH]3)C(=O)c3ccccc32)cc1,98.1,0,0,0
Nc1ccc(-c2cnn3c(NCc4ccc5c(c4)OCO5)ccnc23)cc1,0,0,2.5,0
COC(=O)c1cn(-c2ccccc2)nc1-c1ccc(Cl)cc1,0,0,0,0
CCn1c(SCC(=O)Nc2ccc(C)c(Cl)c2)nc2c1c(=O)n(C)c(=O)n2C,0,0,1.9,0
Cc1ccc(C(=O)Nc2ccc(C(=O)N3CCCCC3)cc2)cc1,0,0,3.4,0
O=c1c(-c2cc3ccccc3o2)coc2cc(O)ccc12,36.1,0,0,0
c1ccc(-n2cnc3c(NCc4nc5ccccc5[nH]4)nc(N4CCc5ccccc5C4)nc32)cc1,0,0,0,0
CN1CCN(c2cc(-c3ccncc3)nc(-c3ccncc3)n2)CC1,38.3,0,0,0
COc1cc(/C=N/NC(=O)c2c(C)nc3ccc(Cl)cn23)cc(OC)c1OC,0,0,16,0
CCC(C)=Nc1ccccc1C(=O)N/N=C(/C)CC,0,0,0,0
O=C(NC(=S)Nc1cccc(-c2nc3ccccc3o2)c1)c1ccc(F)cc1,0,0,0,0
CCc1n[n+](CC(=O)c2ccc3c(c2)OCCO3)c(N)s1,62.6,0,0,0
Cc1cc(Nc2ccc3c(c2)OCCO3)nc(-n2nc(C)cc2C)n1,87,0,0,0
CN(C)N1C(N)=C(C#N)C(c2ccc(C(F)(F)F)cc2)C2=C1CCCC2=O (stereo unspecified),0,0,2.1,0
COC(=O)c1sccc1NC(=O)c1csc(C)c1-c1ccccc1,33,0,0,0
O=c1cc2oc3cc(O)c(O)cc3c(-c3ccccc3[N+](=O)[O-])c-2cc1O,0,114.4,0,0
COc1cc(S(=O)(=O)N2CCc3ccccc32)c(OC)cc1Cl,45.3,0,0,0
Cc1cc(-c2cccc3cnc(Nc4ccc(-n5cnc(C)n5)cc4)nc23)ccn1,62.2,0,0,0
CCS(=O)(=O)c1ncc(Cl)c(C(=O)Nc2ccccc2Br)n1,36.3,0,0,0
Cc1c(N=Cc2cc([N+](=O)[O-])ccc2N2CCCCCC2)c(=O)n(-c2ccccc2)n1C,0,0,0,0
Cc1ccc(NC(=O)N2CCCc3ccccc32)cc1,0,0,0,0
Cc1cccc(C(=O)Nc2ncc([N+](=O)[O-])s2)c1,54.6,0,0,0
C=CCC1S/C(=N\N=C\c2cccc([N+](=O)[O-])c2)NC1=O (stereo unspecified),0,0,2.3,0
CN(C)CCN1CCN(c2ccnc3cc4ccccc4cc23)CC1,44,0,0,0
CC(=O)Nc1cc(-c2ccccc2)nn1Cc1ccc(Cl)cc1,0,0,0,0
SMILES,TEAD-YAP block,MITF primary,FBW7 activator,GPR151 ag
Cc1nc2ccccn2c1-c1csc(Nc2ccc(Cl)cc2)n1,43.6,0,0,0
Cc1cc2nc(-c3ccc(C)c(N)c3)oc2cc1C,36,0,0,0
COc1ccccc1CN1CCC(C(=O)N2CCCC2)CC1,0,0,0,0
COc1cc(/C=N\NC(=O)c2c(C)nc3ccc(Cl)cn23)cc(OC)c1OC,0,0,0,0
CCC(=O)NC(c1cccs1)c1ccc2cccnc2c1O (stereo unspecified),76.6,0,0,0
CCN1C(=O)NC2(CCN(S(=O)(=O)c3ccc(OC)c(OC)c3OC)CC2)C1=O,0,0,0,0
O=C(N/N=C/c1ccccc1)C1COc2ccccc2O1 (stereo unspecified),37,0,0,0
O=C(/C=C/Nc1ccc(Cl)cc1)c1ccccc1,35,0,0,0
O=C(O)C1=CC(c2ccccc2)n2nnnc2N1 (stereo unspecified),0,0,0,0
NC(=O)CSc1nc(-c2ccc(Cl)cc2)cs1,0,0,0,0
COc1ccc(-c2cc(Nc3cc(OC)c(OC)c(OC)c3)nc(N)n2)cc1,41,0,0,0
Nc1ccc2oc(-c3cccc4c(Br)cccc34)nc2c1,65,0,0,0
CCN(CC)CCCNC(=O)CCNC(=O)Cn1cnc2ccccc2c1=O,0,0,0,0
CN(C)c1ccc(C(=O)c2ccc(N(C)C)c3ccccc23)cc1,50,0,0,0
Cc1ccc(C(=O)Nc2ccc(C(=O)O)cc2)cc1,45,0,0,0
CCOc1ccc(C(=O)O/N=C(\N)c2ccccn2)cc1,91,0,0,0
CCCCCn1c(N/N=C\c2ccccc2)nc2c1c(=O)[nH]c(=O)n2C,0,0,0,0
O=C(Cn1c(-c2ccccc2)noc1=O)Nc1ccc(OCc2ccccc2)cc1,0,0,0,0
O=C(O)c1ccc(-c2cnn(-c3ccccc3)c2)nc1,0,0,0,0
Cc1ccc(S(=O)(=O)NCc2ccncc2)cc1,41,0,0,0
CCOc1cccc(C(Nc2cccc(C)n2)c2ccc3ccc(C)nc3c2O)c1 (stereo unspecified),0,0,0,0
COc1ccccc1CNC(=O)c1cc2c(=O)[nH]c3ccccc3c2n1C,0,0,4.8,0
Cc1cc(Cl)ccc1OCC(=O)N1CCc2nnc(CNC(=O)C3CC3)n2CC1,0,0,0,0
Cc1ccc(OCCN2CCOCC2)cc1C,0,0,0,0
CCOc1ccc(Nc2nc(-c3sc(NC(=O)CC)nc3C)cs2)cc1,48,0,0,0
SMILES,TEAD-YAP block,MITF primary,FBW7 activator,GPR151 ag
CC1=NN(c2cccc(Cl)c2)C(=O)/C1=C/c1cc2c(cc1Cl)OCO2,0,0,0,0
Nc1ncnc(N/N=C/c2ccc(O)cc2O)c1[N+](=O)[O-],0,81,0,0
Cc1cc(/C=C(\C#N)c2nc3ccccc3[nH]2)c(C)n1-c1ccc(F)cc1,71,0,0,0
CCOc1ccc(CSC2=NCCN2)cc1[N+](=O)[O-],0,0,0,0
CCOc1ccc(Br)cc1C(=O)N/N=C/c1cccs1,54.9,0,0,0
CCC1(O)CC2CN(CCc3c([nH]c4ccccc34)[C@@](C(=O)OC)(c3cc4c(cc3OC)N(C=O)C3[C@]45CCN4CC=C[C@@](CC)([C@@H](OC(C)=O)[C@]3(O)C(=O)OC)[C@H]45)C2)C1 (stereo partly specified),69,0,0,0
Cc1cc(NC(=O)C(C)N2CCCC2)no1 (stereo unspecified),0,0,0,0
Cc1c(/C=C/c2nc3ccccc3s2)cc(C#N)n1C,73,0,0,0
O=C(c1ncoc1-c1cccc(F)c1)N1CCN(C2CCCCC2)CC1,0,0,0,0
O=C1CCCN1CCCNc1nc(-c2csc3ccccc23)nc2c1ncn2-c1ccsc1,0,0,0,0
CCOc1cccc(/C=N\NC(=O)c2cccnc2)c1O,0,59,0,0
COc1ccc(OCC(=O)Nc2ccc(-c3nc4ccc(C)cc4s3)cc2)cc1,38.9,0,0,0
O=C(Nc1ccc(Br)cc1F)c1cc(S(=O)(=O)N2CCN(c3ccccc3Cl)CC2)ccc1F,0,0,0,0
Cn1ccnc1CNC(=O)c1cccc(OC2CCN(CC(C)(C)C)CC2)c1,0,0,0,0
CCN(C(=O)CCl)c1cccc2ccccc12,67,0,0,0
COc1ccc(C(=O)[C@@H]2[C@@H](c3ccsc3)C(C#N)(C#N)[C@H]3C=Cc4ccccc4N23)cc1,60.3,0,0,0
Cc1ccc(C)c(CSc2nc3[nH]ncc3c(=O)[nH]2)c1,37,0,0,0
O=C(CCl)N(C1CCCCC1)C1CCS(=O)(=O)C1 (stereo unspecified),70,0,0,0

# Screening results deposited in PubChem BioAssay by The Scripps Research Institute Molecular Screening Center.
